Measurements taken from PubChem BioAssay AID1159580 (chemical genetic matrix, 2015).
Values joined by “and” are separate entries in the source; they are usually repeats but may differ in a detail not shown here. Identical values can stand only once. About 2,000 (36%) of roughly 5,500 compounds were called active. Roughly 18% stayed inconclusive and do not appear here. Cut-off read from the data, not from the text of the source: active = normalized growth mostly below about 0.91 (no sharp cut-off); inconclusive = no clear call, values can overlap the other calls; inactive = mostly above about 0.92. The list shows a part of the results.

Test: chemical genetic growth profiling, strain panel (AID 1159580);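 note: tested at 20 µM; growth read once vehicle control cultures reached saturation at 30 °C; 1 = growth at the plate median or of vehicle wells; lower values mean less growth of the strain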
Conditions: S. cerevisiae deletion strains, growth OD

Measured: normalized growth

COc1ccc2c(=O)c(-c3cc4c(cc3OC)OCO4)coc2c1
inactive: locus YAL021C, strain ccr4, stronger effect = lower value 1 | locus YAL026C, strain drs2, stronger effect = lower value 1.01 | locus YAL030W, strain snc1, stronger effect = lower value 1 | locus YBL061C, strain skt5, stronger effect = lower value 1.01 | locus YBR009C, strain hhf1, stronger effect = lower value 1 | locus YBR021W, strain FUR4, stronger effect = lower value 0.907 | locus YBR023C, strain chs3, stronger effect = lower value 1.01 | locus YBR171W, strain sec66, stronger effect = lower value 1.01 | locus YBR229C, strain ROT2, stronger effect = lower value 1 | locus YBR231C, strain swc5, stronger effect = lower value 1.01 | locus YBR279W, strain paf1, stronger effect = lower value 1.02 | locus YCL011C, strain gbp2, stronger effect = lower value 1.01 | locus YCL016C, strain dcc1, stronger effect = lower value 1.01 | locus YCL029C, strain bik1, stronger effect = lower value 1 | locus YCL061C, strain MRC1, stronger effect = lower value 1.01 | locus YCL069W, strain vba3, stronger effect = lower value 1 | locus YCR088W, strain abp1, stronger effect = lower value 1.01 | locus YDL005C, strain med2, stronger effect = lower value 1.01 | locus YDL035C, strain GPR1, stronger effect = lower value 1 | locus YDL040C, strain nat1, stronger effect = lower value 1.01 | locus YDL074C, strain BRE1, stronger effect = lower value 1.04 | locus YDL101C, strain DUN1, stronger effect = lower value 1.05 | locus YDL185W, strain tfp1, stronger effect = lower value 1.02 | locus YDL192W, strain arf1, stronger effect = lower value 1.01 | locus YDR001C, strain nth1, stronger effect = lower value 1.01 | locus YDR069C, strain doa4, stronger effect = lower value 1.02 | locus YDR101C, strain arx1, stronger effect = lower value 0.997 | locus YDR137W, strain rgp1, stronger effect = lower value 0.971 | locus YDR159W, strain sac3, stronger effect = lower value 1.03 | locus YDR162C, strain NBP2, stronger effect = lower value 1.03 | locus YDR195W, strain ref2 1.03 | locus YDR297W, strain sur2, stronger effect = lower value 1.01 | locus YDR318W, strain mcm21, stronger effect = lower value 1 | locus YDR334W, strain swr1, stronger effect = lower value 1.03 | locus YDR335W, strain msn5, stronger effect = lower value 1.01 | locus YDR388W, stronger effect = lower value 0.997 | locus YDR392W, strain spt3, stronger effect = lower value 1.02 | locus YDR502C, strain sam2, stronger effect = lower value 1.02 | locus YEL003W, strain gim4, stronger effect = lower value 1.01 | locus YEL037C, strain rad23, stronger effect = lower value 1.01 | locus YEL061C, strain CIN8 (second series), stronger effect = lower value 1.01 | locus YER015W, strain faa2, stronger effect = lower value 1.01 | locus YER016W, strain bim1, stronger effect = lower value 1.01 | locus YER110C, stronger effect = lower value 1.01 | locus YER111C, strain swi4, stronger effect = lower value 1.01 | locus YER155C, strain BEM2 (second series), stronger effect = lower value 1 | locus YER155C, strain BEM2, stronger effect = lower value 1 | locus YER167W, strain BCK2, stronger effect = lower value 1.02 | locus YFR010W, strain ubp6, stronger effect = lower value 1.02 | locus YGL078C, strain dbp3, stronger effect = lower value 1 | locus YGL086W, strain mad1, stronger effect = lower value 0.993 | locus YGL167C, strain pmr1, stronger effect = lower value 1.01 | locus YGL173C, strain kem1, stronger effect = lower value 1 | locus YGL227W, strain vid30, stronger effect = lower value 1.01 | locus YGL240W, strain doc1, stronger effect = lower value 1 | locus YGL248W, strain PDE1, stronger effect = lower value 1.02 | locus YGL253W, strain hxk2, stronger effect = lower value 1.01 | locus YGR135W, strain pre9, stronger effect = lower value 1 | locus YGR252W, strain gcn5, stronger effect = lower value 0.907 | locus YHR013C, strain ard1, stronger effect = lower value 1.03 | locus YHR027C, strain rpn1, stronger effect = lower value 1.02 | locus YHR030C, strain SLT2, stronger effect = lower value 0.98 | locus YHR079C, strain IRE1 (second series), stronger effect = lower value 1.03 | locus YHR079C, strain IRE1, stronger effect = lower value 0.982 | locus YHR094C, strain hxt1, stronger effect = lower value 1.02 | locus YHR129C, strain ARP1, stronger effect = lower value 1.03 | locus YHR142W, strain chs7, stronger effect = lower value 0.987 | locus YHR200W, strain rpn10, stronger effect = lower value 1.03 | locus YIL066C, strain RNR3, stronger effect = lower value 1.02 | locus YIL073C, strain SPO22, stronger effect = lower value 1.07 | locus YIL125W, strain kgd1, stronger effect = lower value 1 | locus YIR030C, strain dcg1, stronger effect = lower value 1.02 | locus YJL092W, strain hpr5, stronger effect = lower value 1.02 | locus YJL095W, strain BCK1 (second series), stronger effect = lower value 1.01 | locus YJL095W, strain BCK1, stronger effect = lower value 1.01 and 0.987 | locus YJL115W, strain asf1, stronger effect = lower value 1.02 | locus YJL129C, strain trk1, stronger effect = lower value 0.996 | locus YJL134W, strain LCB3, stronger effect = lower value 1.02 | locus YJL154C, strain vps35, stronger effect = lower value 1 | locus YJL164C, strain tpk1, stronger effect = lower value 1.02 | locus YJL166W, strain qcr8, stronger effect = lower value 1 | locus YJL168C, strain set2, stronger effect = lower value 1.02 | locus YJL187C, strain SWE1 (second series), stronger effect = lower value 1.03 | locus YJL187C, strain SWE1, stronger effect = lower value 1 | locus YJR066W, strain TOR1, stronger effect = lower value 0.927 | locus YKL009W, strain mrt4, stronger effect = lower value 0.952 | locus YKL068W, stronger effect = lower value 1.03 | locus YKL085W, strain MDH1 (second series), stronger effect = lower value 1.02 | locus YKL085W, strain MDH1, stronger effect = lower value 1.02 | locus YKL160W, strain elf1, stronger effect = lower value 1.01 | locus YKL190W, strain CNB1, stronger effect = lower value 1.04 | locus YKR001C, strain vps1, stronger effect = lower value 1.01 | locus YKR026C, strain gcn3, stronger effect = lower value 1.01 | locus YKR091W, strain srl3, stronger effect = lower value 1.01 | locus YLL001W, strain dnm1, stronger effect = lower value 1.01 | locus YLL026W, stronger effect = lower value 1.01 | locus YLL041C, strain sdh2, stronger effect = lower value 1.01 | locus YLR027C, strain aat2, stronger effect = lower value 1 | locus YLR039C, strain RIC1, stronger effect = lower value 1.13 | locus YLR058C, strain SHM2, stronger effect = lower value 1.02 | locus YLR102C, strain apc9, stronger effect = lower value 1.01 | locus YLR113W, strain HOG1, stronger effect = lower value 1.01 | locus YLR221C, strain rsa3, stronger effect = lower value 1 | locus YLR258W, strain gsy2, stronger effect = lower value 1 | locus YLR262C, strain YPT6 (second series), stronger effect = lower value 1.01 | locus YLR262C, strain YPT6, stronger effect = lower value 1.06 | locus YLR268W, strain sec22, stronger effect = lower value 0.972 | locus YLR320W, strain mms22, stronger effect = lower value 1.02 | locus YLR330W, strain CHS5, stronger effect = lower value 1.02 | locus YLR342W, strain FKS1 (second series), stronger effect = lower value 0.997 | locus YLR342W, strain FKS1, stronger effect = lower value 1.01 | locus YLR357W, strain rsc2, stronger effect = lower value 1.1 | locus YLR370C, strain arc18, stronger effect = lower value 1.01 | locus YLR371W, strain rom2, stronger effect = lower value 1.04 | locus YLR384C, strain iki3, stronger effect = lower value 0.998 | locus YLR418C, strain cdc73, stronger effect = lower value 1.05 | locus YML016C, strain PPZ1, stronger effect = lower value 1.02 | locus YML032C, strain rad52, stronger effect = lower value 0.98 | locus YML120C, strain ndi1, stronger effect = lower value 1.02 | locus YML124C, strain tub3, stronger effect = lower value 1.03 | locus YMR058W, strain fet3, stronger effect = lower value 1.02 | locus YMR078C, strain ctf18, stronger effect = lower value 1.02 | locus YMR125W, strain sto1, stronger effect = lower value 1.04 | locus YMR129W, stronger effect = lower value 1.01 | locus YMR205C, strain PFK2, stronger effect = lower value 1.01 | locus YMR223W, strain ubp8, stronger effect = lower value 1.01 | locus YMR231W, strain pep5, stronger effect = lower value 1.01 | locus YMR307W, strain GAS1, stronger effect = lower value 0.979 | locus YNL067W, strain RPL9B, stronger effect = lower value 1.03 | locus YNL071W, strain lat1, stronger effect = lower value 1 | locus YNL153C, strain GIM3, stronger effect = lower value 1.04 | locus YNL183C, strain NPR1, stronger effect = lower value 0.944 | locus YNL209W, strain ssb2, stronger effect = lower value 1.01 | locus YNL233W, strain BNI4, stronger effect = lower value 1.03 | locus YNL248C, strain rpa49, stronger effect = lower value 1.02 | locus YNL250W, strain rad50, stronger effect = lower value 1.06 | locus YNL271C, strain bni1, stronger effect = lower value 1.02 | locus YNL298W, strain CLA4, stronger effect = lower value 0.969 | locus YNL307C, strain MCK1, stronger effect = lower value 0.97 | locus YNL322C, strain KRE1 (second series), stronger effect = lower value 1.01 | locus YNL322C, strain KRE1, stronger effect = lower value 1.02 | locus YNR049C, strain mso1, stronger effect = lower value 1.01 | locus YNR052C, strain pop2, stronger effect = lower value 1.02 | locus YOL012C, strain htz1 1.12 | locus YOL147C, strain pex11, stronger effect = lower value 1 | locus YOR001W, strain rrp6, stronger effect = lower value 1 | locus YOR061W, strain CKA2, stronger effect = lower value 1.02 | locus YOR069W, strain VPS5, stronger effect = lower value 1.02 | locus YOR070C, strain gyp1, stronger effect = lower value 1 | locus YOR080W, strain dia2, stronger effect = lower value 1.01 | locus YOR083W, strain WHI5, stronger effect = lower value 0.999 | locus YOR106W, strain vam3, stronger effect = lower value 1 | locus YOR136W, strain idh2, stronger effect = lower value 1.01 | locus YOR144C, strain elg1, stronger effect = lower value 1.04 | locus YOR184W, strain ser1, stronger effect = lower value 0.957 | locus YOR231W, strain MKK1, stronger effect = lower value 0.993 | locus YOR265W, strain rbl2, stronger effect = lower value 1.01 | locus YOR270C, strain vph1, stronger effect = lower value 1.04 | locus YOR290C, strain snf2, stronger effect = lower value 1.02 | locus YOR316C, strain cot1, stronger effect = lower value 1.02 | locus YPL051W, strain arl3, stronger effect = lower value 1 | locus YPL078C, strain atp4, stronger effect = lower value 1.01 | locus YPL106C, strain sse1, stronger effect = lower value 0.996 | locus YPL240C, strain hsp82, stronger effect = lower value 0.995 | locus YPL241C, strain CIN2, stronger effect = lower value 1.04 | locus YPL256C, strain CLN2, stronger effect = lower value 0.963 | locus YPR119W, strain clb2, stronger effect = lower value 1.02 | locus YPR141C, strain kar3, stronger effect = lower value 1.03 | locus YPR163C, strain tif3, stronger effect = lower value 0.992 | locus YPR167C, strain met16, stronger effect = lower value 1.02 | strain wtn01, stronger effect = lower value 1.01
